The results in this text go back to the supplement of paper PMC12067926.

Unmarked numbers belong to inactive results.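 The calls were made as follows: active = growth AUC significantly below the DMSO wells by Dunnett test; inactive = the rest.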

In the assay the test system is Carnobacterium 1 (Carnobacterium gallinarum). Kind of assay: relative growth (AUC of 72 h growth curve relative to DMSO control, dAUC) (ratio); higher = more growth (less inhibition), active = hit call of the paper. The settings on record: 20 µM. As for the experimental part:
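Environmental bacterial isolates (Iceland stream sediment and Silwood Park soil) and whole stream-sediment communities were grown in LB from a 1:100 dilution with each pesticide at 20 µM (1% DMSO). A600 was read hourly for 72 h and the area under a spline-fitted growth curve (AUC) was computed. dAUC is the mean AUC of 3 biological replicates divided by the mean AUC of the DMSO controls. Significance was tested by Dunnett's test against the DMSO control.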
Take `Oc1ccccc1-c1ccccc1`: the relative growth was 0.744.
With `COC(=O)N(C(=O)N1CO[C@@]2(C(=O)OC)Cc3cc(Cl)ccc3C2=N1)c1ccc(OC(F)(F)F)cc1`, the relative growth is 1.15.
With `CCc1cnc(C2=NC(C)(C(C)C)C(=O)N2)c(C(=O)O)c1` (stereo not given) the figure was 1.06; with `Cc1cc(C2CC2)nc(Nc2ccccc2)n1`, 0.909.
In the case of `Oc1ccc(Cl)cc1Cc1cc(Cl)ccc1O` it was 0.00911 (active); in that of `CCc1cccc(C)c1N(C(=O)CCl)[C@@H](C)COC`, 1.04.
In the case of `O=C1c2ccccc2C(=O)N1SC(Cl)(Cl)Cl` it was 1.03; in that of `C[N+](C)(C)CCCl`, 1.05; in that of `CS(=O)(=O)c1cc(C(F)(F)F)ccc1C(=O)c1cnoc1C1CC1`, 1.43.
As to `CNC(=O)ON=C(C)SC`, the relative growth was 1.18.
With `CC1=NNC(=O)N(/N=C/c2cccnc2)C1` the figure was 1.3.
In the case of `C/C(=N\C#N)N(C)Cc1ccc(Cl)nc1` it was 1.32; in that of `CSc1nnc(C(C)(C)C)c(=O)n1N`, 1.38; in that of `Cc1cc(C(F)(C(F)(F)F)C(F)(F)F)ccc1NC(=O)c1cccc(I)c1C(=O)NC(C)(C)CS(C)(=O)=O`, 0.956.
With `CCOC(=O)OC1=C(c2cc(C)ccc2C)C(=O)N[C@]12CC[C@@H](OC)CC2` the figure was 1.17; with `CCCCc1c(C)nc(NCC)nc1OS(=O)(=O)N(C)C`, 0.861.
Turning to `N#Cc1sc2c(=O)c3ccccc3c(=O)c=2sc1C#N`, the relative growth is 0.62.
With `C#CCOc1ccc(CCNC(=O)C(OCC#C)c2ccc(Cl)cc2)cc1OC` (stereo not given) the figure was 1.18; with `CCNc1nc(Cl)nc(NC(C)C)n1`, 1.18.
With `CCC(C)(C)C(=O)OC1=C(c2ccc(Cl)cc2Cl)C(=O)OC12CCCCC2` the figure was 1.13.
Consider `CNC(=O)Oc1cccc(/N=C/N(C)C)c1`, for which the relative growth was 0.892.
With `CC1(C)C(C=C(Cl)Cl)C1C(=O)OCc1cccc(Oc2ccccc2)c1` (stereo not given) the figure was 0.871; with `CCCCOC(=O)[C@H](C)Oc1ccc(Oc2ccc(C#N)cc2F)cc1`, 0.961.
With `O=C1C=C(N(Cc2ccc(Cl)nc2)CC(F)F)CO1` the figure was 1.06; with `CC(C)N(C(=O)COc1nnc(C(F)(F)F)s1)c1ccc(F)cc1`, 1.04; with `O=C(NC(=O)c1c(F)cccc1F)Nc1ccc(OC(F)(F)C(F)OC(F)(F)F)c(Cl)c1` (stereo not given), 0.745.
In the case of `CO/N=C(/C(=O)OC)c1ccccc1CO/N=C(\C)c1cccc(C(F)(F)F)c1` it was 0.975.
As for `CC1(C)[C@H](C(=O)O[C@H](C#N)c2cccc(Oc3ccccc3)c2)[C@@H]1C=C(Br)Br`, the relative growth is 1.47.
In the case of `Cc1cc(C)nc(Nc2ccccc2)n1` it was 1.1; in that of `Cc1nc(N(C)C)nc(OC(=O)N(C)C)c1C`, 0.883; in that of `CO/C=C(/C(=O)OC)c1ccccc1Oc1cc(Oc2ccccc2C#N)ncn1`, 1.27.
With `CC[C@H]1CCC[C@H](O[C@H]2CC[C@H](N(C)C)[C@@H](C)O2)[C@@H](C)C(=O)C2=C[C@@H]3[C@@H](C=C(C)[C@@H]4C[C@@H](O[C@@H]5O[C@@H](C)[C@H](OC)[C@@H](OC)[C@H]5OC)C[C@@H]34)[C@@H]2CC(=O)O1.CC[C@H]1CCC[C@H](O[C@H]2CC[C@H](N(C)C)[C@@H](C)O2)[C@@H](C)C(=O)C2=C[C@H]3[C@@H]4C[C@H](O[C@@H]5O[C@@H](C)[C@H](OC)[C@@H](OC)[C@H]5OC)C[C@H]4C=C[C@H]3C2CC(=O)O1` the figure was 0.952; with `COc1cc(OC)nc(NC(=O)NS(=O)(=O)c2ncccc2C(=O)N(C)C)n1`, 1.09; with `CCOc1ccc(C(C)(C)COCc2cccc(Oc3ccccc3)c2)cc1`, 0.99.
In the case of `CCCC1COC(Cn2cncn2)(c2ccc(Cl)cc2Cl)O1` (stereo not given) it was 0.835; in that of `CCC(C)c1ccccc1OC(=O)NC` (stereo not given), 1.11.
With `COc1ncc(F)c2nc(S(=O)(=O)Nc3c(F)cccc3F)nn12`, the relative growth is 1.1.
In the case of `COP(=S)(OC)Oc1nc(Cl)c(Cl)cc1Cl` it was 0.447; in that of `CCCCC(C#N)(Cn1cncn1)c1ccc(Cl)cc1` (stereo not given), 0.998.
On to `N#Cc1c[nH]cc1-c1cccc2c1OC(F)(F)O2`, for which the relative growth is 1.07.
